Measurements: PubChem BioAssay (Tox21)
Inconclusive results are not listed. Activity calls are given as the source filed them. Unless noted, calls follow the shape of the dose curve; as a rule, active = well fitted curve in the direction sought with a large enough effect in the repeat runs; inconclusive = weak or mixed curves; inactive = no such curve, though single readings can be large; an effect the other way counts as inactive or inconclusive.

Legend:
[1] = qHTS RealTime-Glo MT Cell Viability Assay in HEK293 cells - 8 hour (AID 1224887); also: top concentration of the series differs between compounds; nearly all actives have a fitted effect of over 50% in size
Procedure, shortened: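 Real-time viability in HEK293: signal arises when living cells convert a prosubstrate for NanoLuc in the medium, so luminescence tracks viable cell number. Compound (23 nL, DMSO) added 5 h post-seeding; kinetic reads at 0–40 h, 37 C.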

[2] = A CellTox Green Cytotoxicity Assay to monitor cytotoxicity in HEK293 cells - 16 hour (AID 1224888); also: nearly all actives have a fitted effect of over 35% in size
Procedure, shortened: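 Cells (HEK293, 600/well) and dye reagent are dispensed together. After 5 h at 37 C, 23 nL compound is pinned in. Plates stay at 37 C for 40 h with fluorescence read at 0h, 8h, 16h, 24h, 32h and 40h.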

[3] = qHTS RealTime-Glo MT Cell Viability Assay in HepG2 cells - 0 hour (AID 1224889); also: nearly all actives have a fitted effect of over 50% in size
Procedure, shortened: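 Viability was tracked continuously by NanoLuc luminescence from prosubstrate reduced by living HepG2 cells, at successive time points over 40 h of compound exposure. Cells with reagent were preincubated 5 h at 37 °C before compound addition.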

[4] = A CellTox Green Cytotoxicity Assay to monitor cytotoxicity in HepG2 cells - 8 hour (AID 1224890); also: nearly all actives have a fitted effect of over 45% in size; also: potency is read from the fitted curve at half-maximal effect
Procedure, shortened: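 Cells and non-lytic dye reagent are dispensed together (600 HepG2 cells/well) and incubated 5 h before DMSO compound transfer. Kinetic fluorescence is then recorded in the same wells during 40 h at 37 C.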

[5] = qHTS assay to identify small molecule antagonists of the estrogen receptor alpha (ER-alpha) signaling pathway using the BG1 cell line in the presence of 0.1 nM 17-beta-estradiol - cell viability counter screen (AID 1259241); also: nearly all actives have a fitted effect of over 40% in size
Procedure, shortened: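 In this screen, hormone-deprived VM7Luc4E2 cells were seeded at 4,000 per well, dosed with compound and 0.1 nM estradiol final, and incubated 22 hr at 37C and 5% CO2; fluorogenic live-cell protease signal reported viability.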

[6] = qHTS assay to identify small molecule antagonists of the androgen receptor (AR) signaling pathway using the MDA cell line in the presence of 0.5 nM R1881 - cell viability counter screen (AID 1259242); also: nearly all actives have a fitted effect of over 45% in size
Procedure, shortened: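 Steps: plate MDA-kb2 cells, rest 5 hr at 37C without CO2; pin in compounds in DMSO; add R1881 to 0.5 nM final; incubate 16 hr; add CellTiter-Fluor, 30 min; read fluorescence.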

[7] = biological target: Estrogen receptor (Homo sapiens) (UniProt P03372); experiment: qHTS assay to identify small molecule antagonists of the estrogen receptor alpha (ER-alpha) signaling pathway using the BG1 cell line in the presence of 0.1 nM 17-beta-estradiol (AID 1259244); also: nearly all actives have a fitted effect of over 50% in size
Estrogen receptor (Homo sapiens), sequence (P03372 whole entry, looked up): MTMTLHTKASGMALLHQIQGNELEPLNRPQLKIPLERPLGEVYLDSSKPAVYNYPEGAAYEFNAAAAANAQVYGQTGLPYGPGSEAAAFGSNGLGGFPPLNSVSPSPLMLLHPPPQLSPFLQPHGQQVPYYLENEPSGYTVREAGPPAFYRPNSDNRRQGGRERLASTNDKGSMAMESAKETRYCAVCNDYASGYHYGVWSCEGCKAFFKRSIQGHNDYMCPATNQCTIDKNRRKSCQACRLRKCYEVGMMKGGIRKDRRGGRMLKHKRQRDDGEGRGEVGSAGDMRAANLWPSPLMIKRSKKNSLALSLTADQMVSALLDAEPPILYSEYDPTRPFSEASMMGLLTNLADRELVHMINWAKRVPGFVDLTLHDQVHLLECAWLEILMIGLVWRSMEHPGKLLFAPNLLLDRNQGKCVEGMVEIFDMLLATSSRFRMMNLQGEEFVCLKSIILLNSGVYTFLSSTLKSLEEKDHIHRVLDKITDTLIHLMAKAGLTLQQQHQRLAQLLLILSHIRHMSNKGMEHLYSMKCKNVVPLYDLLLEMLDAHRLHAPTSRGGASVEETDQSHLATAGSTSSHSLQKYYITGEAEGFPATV
Procedure, shortened: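 Antagonist mode: compounds in DMSO are pinned onto VM7Luc4E2 reporter cells, 0.1 nM final 17beta-estradiol is added, and after 22 h at 37C luciferase luminescence is measured with ONE-Glo.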

[8] = qHTS assay to identify small molecule HDAC inhibitors (AID 1259364); also: potency is read from the fitted curve at half-maximal effect;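 also: wild-type HCT-116 cells with endogenous class I/II HDAC activity; nearly all actives have a fitted effect of over 45% in size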
Procedure, shortened: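 Cells (HCT-116, wild type) are seeded at 1,500 per well, incubated overnight, treated with compound in DMSO for 2 hr, then developed with HDAC-Glo I/II reagent for 30 min at room temperature.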

[9] = qHTS assay to identify small molecule phospholipidosis (PLD) inducers (AID 1259344; active = well fitted curve in the direction sought with a large enough effect; an effect the other way counts as inactive or inconclusive)
Procedure, shortened: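 After 4 h attachment on collagen I, HepG2 cells were dosed with compound alongside LipidTOX Red, kept 24 h at 37 C, fixed, and imaged for lamellar phospholipid pits.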

[10] = qHTS assay to identify small molecule HDAC inhibitors - cell viability counter screen (AID 1259365); also: series mostly up to about 92 µM; nearly all actives have a fitted effect of over 50% in size
Procedure, shortened: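 Measured quantity is CellTiter-Glo luminescence from wild-type HCT-116 cells after compound incubation of 2hr at 37C, 5% CO2; reagent developed 30min at room temperature.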

Measured: Potency

CC(C)COC(=O)/C=C/c1ccccc1
not listed: [9] | [10]
inactive: all other assays above

COc1cc2c(Nc3ccc(Br)cc3F)ncnc2cc1OCC1CCN(C)CC1
not listed: [10]
inactive: all other assays above

CCCCCCCCCCC
not listed: [9]
inactive: all other assays above

Cc1c(C(C)C)c(=O)n(-c2ccccc2)n1C
inactive: all assays above

CC(C)C(=O)Nc1cccc(C(F)(F)F)c1
not listed: [9] | [10]
inactive: all other assays above

CC(C)(CO)[C@@H](O)C(=O)NCCCO
inactive: all assays above

Nc1ccc(S(=O)(=O)Nc2ccccn2)cc1
inactive: all assays above

CC(=O)c1ccc(OCC(=O)N2CCCCC2)cc1
active: [8] 13.3 µM
inactive: all other assays above

COc1ccc(/C=N/NC(=O)c2ccncc2)cc1OC
not listed: [10]
inactive: all other assays above

CNC(=O)NC
not listed: [9] | [10]
inactive: all other assays above

NCCc1ccn[nH]1
not listed: [10]
inactive: all other assays above

Cc1cccc(Nc2ccncc2S(=O)(=O)NC(=O)NC(C)C)c1
inactive: all assays above

C[C@H](CCC(=O)O)[C@H]1CC[C@H]2[C@@H]3[C@H](O)C[C@@H]4C[C@H](O)CC[C@]4(C)[C@H]3C[C@H](O)[C@]12C
inactive: all assays above

Cc1oc(=O)oc1CN1CCN(c2cc3c(cc2F)c(=O)c(C(=O)O)c2n3C(C)S2)CC1 (centres undefined)
active: [4] 0.535 µM
inactive: all other assays above

C1=C\CC/C=C\CC/1
not listed: [8] | [9] | [10]
inactive: all other assays above

CCS(=O)(=O)CCn1c([N+](=O)[O-])cnc1C
inactive: all assays above

NS(=O)(=O)c1ccc(Cl)c(S(N)(=O)=O)c1
inactive: all assays above

FC(F)(F)/C(=N\OCC1OCCO1)c1ccc(Cl)cc1
not listed: [9] | [10]
inactive: all other assays above

Cc1nc2ccccc2c(=O)o1
not listed: [8] | [9] | [10]
inactive: all other assays above

OC(CCN1CCCCC1)(c1ccccc1)c1ccccc1
inactive: all assays above

Nc1nc(=O)n([C@@H]2O[C@H](CO)[C@@H](O)[C@@H]2F)cc1I
not listed: [9] | [10]
inactive: all other assays above

COc1ccc(NS(=O)(=O)c2ccc(N)cc2)nn1
inactive: all assays above

O=C(Oc1ccccc1C(=O)O)c1ccccc1O
inactive: all assays above

CC(=O)Nc1ccc(C)cc1
not listed: [9]
inactive: all other assays above
